Results on 40 compounds are retold here after PubChem BioAssay (Tox21).

Records with an inconclusive call do not appear. Where a call stands in place of a potency, no number is given. Unmarked numbers belong to inactive results. Calls of active or inactive are those of the source. Calls follow the shape of the full dose curve.
Potency is read from the fitted curve at half-maximal effect.

The test can be described thus: qHTS assay for small molecule disruptors of the mitochondrial membrane potential - cell viability (AID 720634). Also: nearly all actives have a fitted effect of over 20% in size.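 As to activity change, negative = cytotoxicity: human HepG2 liver cancer cells.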 Conditions: HepG2 viability, ATP luminescence (CellTiter-Glo), 1 h; series mostly up to 83.2 µM; activity change, negative = cytotoxicity: at the top concentration. The text has this: U.S. Tox21 Program National Center for Advancing Translational Sciences [NCATS] NIH Chemical Genomics Center [NCGC] U.S. Environmental Protection Agency [EPA] National Institutes of Environmental Health Sciences [NIEHS] National Toxicology Program [NTP] U.S. Food and Drug Administration [FDA] Tox21 Assay Overview: Mitochondrial membrane potential (MMP), one of the parameters for mitochondrial function, is generated by mitochondrial electron transport chain that creates an electrochemical gradient by a series of redox reactions. This gradient drives the synthesis of ATP, a crucial molecule for various cellular processes. Measuring MMP in living cells is commonly used to assess the effect of chemicals on mitochondrial function; decreases in MMP can be detected using lipophilic cationic fluorescent dyes. […] The dye accumulates in the mitochondria of healthy cells as aggregates, with red fluorescence. The mitochondrial potential decreases and the dye could not accumulate in the mitochondria and remains in the cytoplasm in monomers, with green fluorescence. In addition to the mitochondrial potential assay, these cells were also used to test the cytotoxicity by determining the cell viability in the culture based on the quantitation of ATP present. The cytotoxicity was measured in the same assay well of MMP assay.
Tox21 Assay Protocol Summary: 2,000 HepG2 cells in 5 uL/well were dispensed into black, clear-bottom 1536-well plates using a Multidrop Combi (Thermo Scientific) dispenser. The assay plates were incubated for an overnight at 37 C to allow cells to attach to the wells, followed by the transfer of 23 nL compound or DMSO vehicle by a pin tool (Kalypsys). The plates were incubated for 1 hr at 37 C and 5% CO2, followed by the addition of 5 uL of 2X m-MPI dye into each well using Flying Reagent Dispenser (Aurora Discovery) and then CellTiter-Glo reagent was added at 4 uL/well and incubated 30 min at room temperature. Then luminescence intensity was quantified on a ViewLux CCD-based plate reader.
In the case of `C[C@]12CC[C@@H]3c4ccc(O)cc4CC[C@H]3[C@@H]1CCC2=O`, the Potency entry was “inactive”. For the compound `Cc1ccc(O)c(-n2nc3ccccc3n2)c1`, the Potency is 30.6 µM (active). On the same count and under the same terms, with `CC(C)Cc1ccc(C(C)C(=O)O)cc1` (stereo not given) the entry was “inactive”; with `CN/C(=C\[N+](=O)[O-])NCCSCc1ccc(CN(C)C)o1`, “inactive”; with `O=c1c(-c2ccc(O)cc2)coc2cc(O)cc(O)c12`, “inactive”. As for `OC[C@@H](O)[C@@H](O)[C@H](O)[C@H](O)CO`, the Potency entry is “inactive”. Consider `O=C1OC(c2ccc(O)cc2)(c2ccc(O)cc2)c2ccccc21`, for which the “activity change, negative = cytotoxicity” value was -3.55%. For the compound `C=CC(=O)NC(C)(C)CS(=O)(=O)O`, the Potency entry was “inactive”.

`NC(=O)OCC(COC(N)=O)c1ccccc1`: the Potency result is “inactive”.

For the compound `Oc1cccc(O)c1`, the Potency entry was “inactive”.

In the case of `CCc1cc(C(N)=S)ccn1`, the Potency result was “inactive”. Take `CCCCCCCCCCCCCC(=O)OC(C)C`: the Potency result was “inactive”. With `C#C[C@]1(O)CC[C@H]2[C@@H]3CCc4cc(O)ccc4[C@H]3CC[C@@]21C`, the Potency result was “inactive”. The same measure, in the same setting: for `COc1ccccc1NC(=O)CC(C)=O` the value was “inactive”. As for `CC(O)COc1ccccc1` (stereo not given), the Potency result is “inactive”. Same read-out and setting: with `Nc1ccc(N=Nc2ccccc2)c(N)n1` the entry was “inactive”; with `N[C@@H](Cc1c[nH]c2ccc(O)cc12)C(=O)O`, “inactive”. Turning to `N[C@@H](Cc1c[nH]c2ccccc12)C(=O)O`, the Potency entry is “inactive”. `CCCCC/C(C=O)=C\c1ccccc1`: the Potency result was “inactive”. In the case of `O=C(OCc1ccccc1)c1ccccc1`, the Potency entry was “inactive”. Turning to `Cc1c(N(C)CS(=O)(=O)O)c(=O)n(-c2ccccc2)n1C`, the Potency entry is “inactive”. For `O=[N+]([O-])c1ccc(O)cc1`, the Potency result is “inactive”. As to `CC1(C)O[C@@H]2[C@@H](CO[C@@]3(COS(N)(=O)=O)OC(C)(C)O[C@@H]23)O1`, the Potency result is “inactive”. Same read-out and setting: with `C[C@]12C=CC(=O)C=C1CC[C@@H]1[C@@H]2C(=O)C[C@@]2(C)[C@H]1CC[C@]2(O)C(=O)CO` the entry was “inactive”; with `NC(=O)N/N=C/c1ccc([N+](=O)[O-])o1`, “inactive”; with `CC(C)(C)NCC(O)c1ccc(O)c(CO)c1` (stereo not given), “inactive”.

Turning to `O=C(O)CCCCC1CCSS1` (stereo not given), the Potency entry is “inactive”. Still for that read-out and setting: with `CCCCOCCOCCSC#N` the entry was “inactive”; with `COc1cc(C=O)ccc1O`, “inactive”; with `CC1=C(/C=C/C(C)=C/C=C/C(C)=C/C(=O)O)C(C)(C)CCC1`, “inactive”. On the same count and under the same terms, with `NC(=O)NO` the entry was “inactive”.

Turning to `COc1ccc(C(=O)c2ccccc2)c(O)c1`, the Potency entry is “inactive”. Turning to `C=C(C)OC(C)=O`, the Potency result is “inactive”. Consider `NC(=O)N1c2ccccc2C=Cc2ccccc21`, for which the Potency result was “inactive”. On to `Cn1cnc2c1c(=O)[nH]c(=O)n2C`, for which the Potency entry was “inactive”. Same read-out and setting: with `Cc1cccc(C)c1O` the entry was “inactive”. Turning to `CCCCOCCOCCOC(C)=O`, the Potency entry was “inactive”.

As for `NC(=O)c1ccc([N+](=O)[O-])cc1Cl`, the Potency entry was “inactive”. Turning to `CC(=O)CCC(C)C`, the Potency entry was “inactive”.

As for `COc1cc(O)c(C(=O)c2ccccc2)cc1S(=O)(=O)O`, the Potency entry is “inactive”.
